Results taken from PubChem BioAssay AID1159580 (chemical genetic matrix, 2015).
“And” between values parts separate entries of the source, which are not always exact repeats. Identical values can stand only once. About 2,000 (36%) of roughly 5,500 compounds were called active. Another 18% or so got no clear call; they are omitted. Cut-off read from the data, not from the text of the source: active = normalized growth mostly below about 0.91 (no sharp cut-off); inconclusive = no clear call, values can overlap the other calls; inactive = mostly above about 0.92. Some of the results follow.

Experiment: chemical genetic growth profiling, strain panel (AID 1159580);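 note: tested at 20 µM; growth read once vehicle control cultures reached saturation at 30 °C; 1 = growth at the plate median or of vehicle wells; lower values mean less growth of the strain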
Conditions: S. cerevisiae deletion strains, growth OD

Measured: normalized growth

COCCc1ccc(OCC(O)CNC(C)C)cc1 (stereo unspecified)
inactive: locus YAL013W, strain DEP1, active compounds read low 1.01 | locus YAL021C, strain ccr4, active compounds read low 1 | locus YAL026C, strain drs2, active compounds read low 1.01 | locus YAL030W, strain snc1, active compounds read low 0.988 | locus YAL040C, strain CLN3, active compounds read low 0.996 | locus YBL061C, strain skt5, active compounds read low 0.989 | locus YBR009C, strain hhf1, active compounds read low 0.998 | locus YBR021W, strain FUR4, active compounds read low 1.01 | locus YBR023C, strain chs3, active compounds read low 0.987 | locus YBR171W, strain sec66, active compounds read low 0.986 | locus YBR229C, strain ROT2, active compounds read low 1 | locus YBR231C, strain swc5, active compounds read low 1.01 | locus YBR279W, strain paf1, active compounds read low 1.01 | locus YCL011C, strain gbp2, active compounds read low 0.96 | locus YCL016C, strain dcc1, active compounds read low 0.966 | locus YCL029C, strain bik1, active compounds read low 1.03 | locus YCL061C, strain MRC1 (second series), active compounds read low 1 | locus YCL061C, strain MRC1, active compounds read low 0.997 | locus YCL069W, strain vba3, active compounds read low 0.992 | locus YCR088W, strain abp1, active compounds read low 1 | locus YDL005C, strain med2, active compounds read low 1 | locus YDL035C, strain GPR1, active compounds read low 0.997 | locus YDL040C, strain nat1, active compounds read low 1.01 | locus YDL074C, strain BRE1, active compounds read low 1.02 | locus YDL101C, strain DUN1, active compounds read low 1.02 | locus YDL134C, strain PPH21, active compounds read low 1 | locus YDL185W, strain tfp1, active compounds read low 1.01 | locus YDL192W, strain arf1, active compounds read low 1 | locus YDR001C, strain nth1, active compounds read low 0.979 | locus YDR069C, strain doa4, active compounds read low 0.991 | locus YDR101C, strain arx1, active compounds read low 1.01 | locus YDR137W, strain rgp1, active compounds read low 0.942 | locus YDR150W, strain NUM1, active compounds read low 1 and 0.986 | locus YDR159W, strain sac3, active compounds read low 1.02 | locus YDR162C, strain NBP2, active compounds read low 1 | locus YDR195W, strain ref2 0.998 | locus YDR297W, strain sur2, active compounds read low 1.02 | locus YDR318W, strain mcm21, active compounds read low 1.02 | locus YDR334W, strain swr1, active compounds read low 0.942 | locus YDR335W, strain msn5, active compounds read low 0.984 | locus YDR363W, strain ESC2, active compounds read low 1.02 | locus YDR388W, active compounds read low 1.02 | locus YDR392W, strain spt3, active compounds read low 0.944 | locus YDR502C, strain sam2, active compounds read low 0.997 | locus YEL003W, strain gim4, active compounds read low 0.996 | locus YEL037C, strain rad23, active compounds read low 0.989 | locus YEL061C, strain CIN8 (second series), active compounds read low 0.975 | locus YEL061C, strain CIN8, active compounds read low 1.01 | locus YER002W, strain NOP16, active compounds read low 0.993 | locus YER015W, strain faa2, active compounds read low 0.988 | locus YER016W, strain bim1, active compounds read low 0.999 | locus YER110C, active compounds read low 1.01 | locus YER111C, strain swi4, active compounds read low 1 | locus YER155C, strain BEM2 (second series), active compounds read low 1.02 | locus YER155C, strain BEM2, active compounds read low 1 | locus YER167W, strain BCK2, active compounds read low 0.981 | locus YFR010W, strain ubp6, active compounds read low 0.978 | locus YGL078C, strain dbp3, active compounds read low 1.01 | locus YGL086W, strain mad1, active compounds read low 1 | locus YGL167C, strain pmr1, active compounds read low 0.989 | locus YGL173C, strain kem1, active compounds read low 1 | locus YGL227W, strain vid30, active compounds read low 0.988 | locus YGL240W, strain doc1, active compounds read low 1.03 | locus YGL248W, strain PDE1, active compounds read low 1.01 | locus YGL253W, strain hxk2, active compounds read low 0.983 | locus YGR078C, strain PAC10, active compounds read low 1.02 | locus YGR135W, strain pre9, active compounds read low 1.01 | locus YGR229C, strain SMI1, active compounds read low 1.01 and 1.02 | locus YGR252W, strain gcn5, active compounds read low 0.978 | locus YHR013C, strain ard1, active compounds read low 0.956 | locus YHR027C, strain rpn1, active compounds read low 0.971 | locus YHR030C, strain SLT2, active compounds read low 1 and 1.06 | locus YHR079C, strain IRE1 (second series), active compounds read low 1.02 | locus YHR079C, strain IRE1, active compounds read low 1.07 | locus YHR094C, strain hxt1, active compounds read low 1.01 | locus YHR129C, strain ARP1, active compounds read low 1.01 | locus YHR142W, strain chs7, active compounds read low 0.943 | locus YHR200W, strain rpn10, active compounds read low 1.02 | locus YIL066C, strain RNR3, active compounds read low 1.01 | locus YIL073C, strain SPO22, active compounds read low 1.04 | locus YIL125W, strain kgd1, active compounds read low 1.01 | locus YIR030C, strain dcg1, active compounds read low 1.02 | locus YJL092W, strain hpr5, active compounds read low 0.988 | locus YJL095W, strain BCK1 (second series), active compounds read low 0.994 | locus YJL095W, strain BCK1, active compounds read low 1.03 and 1.04 | locus YJL115W, strain asf1, active compounds read low 0.964 | locus YJL129C, strain trk1, active compounds read low 1 | locus YJL134W, strain LCB3, active compounds read low 1 | locus YJL154C, strain vps35, active compounds read low 0.973 | locus YJL164C, strain tpk1, active compounds read low 1.01 | locus YJL166W, strain qcr8, active compounds read low 0.981 | locus YJL168C, strain set2, active compounds read low 1.03 | locus YJL187C, strain SWE1 (second series), active compounds read low 1.03 | locus YJL187C, strain SWE1, active compounds read low 1.04 | locus YJR043C, strain POL32, active compounds read low 1.01 | locus YJR066W, strain TOR1, active compounds read low 1.01
